Holding throughout (experiment): DAPPL (digital affinity profiling via proximity ligation, sequencing); 10 mM Tris-HCl pH 7.5, 50 mM NaCl, 1 mM DTT, 4% glycerol, room temperature, 30 min; GST-TFs on glutathione beads, 16-mer random dsDNA library, 0.1% formaldehyde crosslink after washing; high values mean tight binding
The target of one experiment is T1, FLI1 (Homo sapiens, UniProt Q01543 1-452).
T1 sequence: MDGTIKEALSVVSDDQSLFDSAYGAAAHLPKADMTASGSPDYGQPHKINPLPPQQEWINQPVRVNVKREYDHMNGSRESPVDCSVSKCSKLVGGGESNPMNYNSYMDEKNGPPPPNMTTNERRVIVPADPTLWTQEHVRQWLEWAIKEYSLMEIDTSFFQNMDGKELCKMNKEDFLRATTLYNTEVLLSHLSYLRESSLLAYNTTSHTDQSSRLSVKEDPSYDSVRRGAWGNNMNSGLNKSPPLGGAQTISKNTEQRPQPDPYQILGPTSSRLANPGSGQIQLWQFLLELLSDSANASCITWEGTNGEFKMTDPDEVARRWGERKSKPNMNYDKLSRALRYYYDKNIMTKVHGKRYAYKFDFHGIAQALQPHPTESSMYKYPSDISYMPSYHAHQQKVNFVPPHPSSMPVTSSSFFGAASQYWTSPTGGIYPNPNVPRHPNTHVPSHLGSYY
The settings on record: protein: recombinant; tags: N-terminal GST; dsDNA, one strand shown. The method, boiled down:
(§1)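 In yeast, human transcription factors were expressed with a GST fusion, then pulled down on glutathione beads and given DNA barcodes. Pooled with a tag-only sample, they were exposed to 200 nmole of a 16-mer random double-stranded DNA library (Tris/NaCl/DTT/glycerol buffer, room temperature, 30 min), washed, crosslinked with 0.1% formaldehyde, proximity-ligated using BsaI/T4 ligase for 1 h at 37 °C, PCR-amplified and read on an Illumina NextSeq500. Each hexamer's frequency of reads for a factor, divided by the matching frequency for the tag-only sample, gives the binding signal.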

A further experiment deals with T2, ELK1 (Homo sapiens, UniProt P19419 1-428).
T2 sequence: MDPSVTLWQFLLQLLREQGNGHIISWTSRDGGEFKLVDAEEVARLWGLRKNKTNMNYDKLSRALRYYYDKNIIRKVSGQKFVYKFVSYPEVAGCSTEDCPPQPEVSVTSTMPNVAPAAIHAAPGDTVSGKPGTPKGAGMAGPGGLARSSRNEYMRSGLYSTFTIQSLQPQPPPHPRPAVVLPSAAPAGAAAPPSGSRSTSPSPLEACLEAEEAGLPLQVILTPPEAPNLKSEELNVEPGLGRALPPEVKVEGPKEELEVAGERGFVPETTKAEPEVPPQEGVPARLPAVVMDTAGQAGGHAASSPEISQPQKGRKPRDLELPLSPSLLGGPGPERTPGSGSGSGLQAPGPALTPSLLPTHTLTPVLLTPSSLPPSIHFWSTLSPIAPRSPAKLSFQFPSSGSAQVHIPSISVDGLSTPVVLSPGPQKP
To be noted: protein: recombinant; tags: N-terminal GST; dsDNA, one strand shown. The method, boiled down: as §1

For another experiment, the target named is T3, GABPA (Homo sapiens, UniProt Q06546 1-454).
T3 sequence: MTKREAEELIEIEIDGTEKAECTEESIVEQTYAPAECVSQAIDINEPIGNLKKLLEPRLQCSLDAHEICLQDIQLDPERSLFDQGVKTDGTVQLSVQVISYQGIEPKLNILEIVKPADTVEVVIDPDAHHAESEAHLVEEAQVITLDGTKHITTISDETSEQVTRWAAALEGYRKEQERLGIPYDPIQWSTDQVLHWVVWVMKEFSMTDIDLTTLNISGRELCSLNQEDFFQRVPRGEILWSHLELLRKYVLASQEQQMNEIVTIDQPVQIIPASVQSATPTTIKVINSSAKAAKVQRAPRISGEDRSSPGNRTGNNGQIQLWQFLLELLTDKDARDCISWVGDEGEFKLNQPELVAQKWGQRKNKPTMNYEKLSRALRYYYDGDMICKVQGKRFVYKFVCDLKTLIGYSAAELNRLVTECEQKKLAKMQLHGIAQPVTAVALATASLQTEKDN
To be noted: protein: recombinant; tags: N-terminal GST; dsDNA, one strand shown. The method, boiled down:
as §1

The target in the next experiment is T4, ERG (Homo sapiens, UniProt P11308 1-479).
T4 sequence: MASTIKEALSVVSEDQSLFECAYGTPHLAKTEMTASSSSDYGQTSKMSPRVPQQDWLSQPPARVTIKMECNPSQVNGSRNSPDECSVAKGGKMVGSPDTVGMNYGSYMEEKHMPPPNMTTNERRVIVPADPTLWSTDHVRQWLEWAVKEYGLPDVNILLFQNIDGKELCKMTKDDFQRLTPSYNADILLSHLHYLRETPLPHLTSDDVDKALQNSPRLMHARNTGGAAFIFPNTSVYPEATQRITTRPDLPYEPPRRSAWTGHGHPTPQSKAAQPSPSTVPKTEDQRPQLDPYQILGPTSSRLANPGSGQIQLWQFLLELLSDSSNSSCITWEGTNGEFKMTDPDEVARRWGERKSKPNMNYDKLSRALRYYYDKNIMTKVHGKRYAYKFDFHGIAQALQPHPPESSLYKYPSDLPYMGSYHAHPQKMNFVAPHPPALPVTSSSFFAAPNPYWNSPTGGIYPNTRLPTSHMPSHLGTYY
To be noted: protein: recombinant; tags: N-terminal GST; dsDNA, one strand shown. In short, it runs like this: as §1

For a further experiment, the target named is ELF1 (Homo sapiens, UniProt P32519 1-619). The settings on record: protein: recombinant; tags: N-terminal GST; dsDNA, one strand shown. The method, boiled down: as §1
Sequence of ELF1 (P32519 whole entry): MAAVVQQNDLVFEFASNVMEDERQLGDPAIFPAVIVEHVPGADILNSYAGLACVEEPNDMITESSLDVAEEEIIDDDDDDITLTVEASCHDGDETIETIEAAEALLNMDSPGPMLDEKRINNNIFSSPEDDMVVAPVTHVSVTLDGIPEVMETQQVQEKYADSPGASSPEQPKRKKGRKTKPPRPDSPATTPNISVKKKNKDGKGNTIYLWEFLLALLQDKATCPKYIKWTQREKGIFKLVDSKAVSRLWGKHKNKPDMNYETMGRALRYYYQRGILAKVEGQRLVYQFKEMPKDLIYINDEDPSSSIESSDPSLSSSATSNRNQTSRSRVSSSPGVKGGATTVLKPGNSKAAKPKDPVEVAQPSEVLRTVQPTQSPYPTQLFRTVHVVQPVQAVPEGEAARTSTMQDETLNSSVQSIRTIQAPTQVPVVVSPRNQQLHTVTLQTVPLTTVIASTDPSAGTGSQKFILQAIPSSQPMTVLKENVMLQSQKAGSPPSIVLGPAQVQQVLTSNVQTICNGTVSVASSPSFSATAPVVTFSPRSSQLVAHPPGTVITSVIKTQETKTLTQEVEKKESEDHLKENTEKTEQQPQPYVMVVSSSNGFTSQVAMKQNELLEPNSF
Another experiment deals with T5, EHF (Homo sapiens, UniProt Q9NZC4 1-300).
T5 sequence: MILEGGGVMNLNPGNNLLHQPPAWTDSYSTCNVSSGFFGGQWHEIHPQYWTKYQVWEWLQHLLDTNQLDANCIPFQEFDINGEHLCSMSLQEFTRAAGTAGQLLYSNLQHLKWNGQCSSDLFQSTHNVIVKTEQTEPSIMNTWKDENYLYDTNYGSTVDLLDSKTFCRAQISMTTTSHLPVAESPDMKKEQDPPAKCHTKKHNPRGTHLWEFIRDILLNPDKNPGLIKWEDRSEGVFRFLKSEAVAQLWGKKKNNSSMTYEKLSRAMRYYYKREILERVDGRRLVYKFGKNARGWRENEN
To be noted: protein: recombinant; tags: N-terminal GST; dsDNA, one strand shown. In short, it runs like this: as §1

A further experiment addresses SPI1 (Homo sapiens, UniProt P17947 1-270). To be noted: protein: recombinant; tags: N-terminal GST; dsDNA, one strand shown. The method, boiled down:
as §1

A further experiment has as its target SPIB (Homo sapiens, UniProt Q01892 1-262). The settings on record: protein: recombinant; tags: N-terminal GST; dsDNA, one strand shown. In short, it runs like this: as §1
For another experiment, the target named is T6, ELK3 (Homo sapiens, UniProt P41970 1-407).
T6 sequence: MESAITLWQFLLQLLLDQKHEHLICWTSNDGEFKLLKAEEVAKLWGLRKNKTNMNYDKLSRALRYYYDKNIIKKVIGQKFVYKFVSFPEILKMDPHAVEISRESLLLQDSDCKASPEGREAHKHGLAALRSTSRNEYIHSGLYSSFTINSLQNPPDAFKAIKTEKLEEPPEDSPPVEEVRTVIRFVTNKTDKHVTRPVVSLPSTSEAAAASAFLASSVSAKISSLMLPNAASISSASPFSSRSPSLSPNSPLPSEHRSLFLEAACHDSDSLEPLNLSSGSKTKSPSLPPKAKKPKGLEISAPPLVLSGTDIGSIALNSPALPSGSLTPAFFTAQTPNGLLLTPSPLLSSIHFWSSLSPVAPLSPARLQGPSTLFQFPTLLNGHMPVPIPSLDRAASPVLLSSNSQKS
To be noted: protein: recombinant; tags: N-terminal GST; dsDNA, one strand shown. The method, boiled down:
as §1

Another experiment deals with T7, FEV (Homo sapiens, UniProt Q99581 1-238).
T7 sequence: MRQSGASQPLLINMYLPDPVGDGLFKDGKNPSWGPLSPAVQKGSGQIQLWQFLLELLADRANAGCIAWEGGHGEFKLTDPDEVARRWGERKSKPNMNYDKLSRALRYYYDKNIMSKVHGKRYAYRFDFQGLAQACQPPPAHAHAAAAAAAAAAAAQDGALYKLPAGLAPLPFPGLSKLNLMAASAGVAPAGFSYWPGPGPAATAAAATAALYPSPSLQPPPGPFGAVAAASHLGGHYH
The settings on record: protein: recombinant; tags: N-terminal GST; dsDNA, one strand shown. The method, boiled down: as §1

The next experiment deals with ETV5 (Homo sapiens, UniProt P41161 1-510). To be noted: protein: recombinant; tags: N-terminal GST; dsDNA, one strand shown. In short, it runs like this: as §1
Sequence of ETV5 (P41161 whole entry): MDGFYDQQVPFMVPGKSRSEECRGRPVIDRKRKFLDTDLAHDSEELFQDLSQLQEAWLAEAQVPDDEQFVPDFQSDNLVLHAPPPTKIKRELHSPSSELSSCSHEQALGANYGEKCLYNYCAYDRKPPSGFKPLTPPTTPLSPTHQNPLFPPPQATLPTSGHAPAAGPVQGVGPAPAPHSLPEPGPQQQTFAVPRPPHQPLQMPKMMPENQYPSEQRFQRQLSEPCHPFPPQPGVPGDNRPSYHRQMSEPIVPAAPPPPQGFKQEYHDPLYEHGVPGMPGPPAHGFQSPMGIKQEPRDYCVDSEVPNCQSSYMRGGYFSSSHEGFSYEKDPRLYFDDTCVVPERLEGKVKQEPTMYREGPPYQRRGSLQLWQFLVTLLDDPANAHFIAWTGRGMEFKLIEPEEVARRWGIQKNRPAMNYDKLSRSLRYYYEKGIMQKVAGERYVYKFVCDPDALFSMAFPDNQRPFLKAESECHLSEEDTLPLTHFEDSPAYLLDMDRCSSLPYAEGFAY
The target of another experiment is HSF1 (Homo sapiens, UniProt Q00613 1-529). To be noted: protein: recombinant; tags: N-terminal GST; chain copies: 3; dsDNA, one strand shown. The method, boiled down: as §1
Sequence of HSF1 (Q00613 whole entry): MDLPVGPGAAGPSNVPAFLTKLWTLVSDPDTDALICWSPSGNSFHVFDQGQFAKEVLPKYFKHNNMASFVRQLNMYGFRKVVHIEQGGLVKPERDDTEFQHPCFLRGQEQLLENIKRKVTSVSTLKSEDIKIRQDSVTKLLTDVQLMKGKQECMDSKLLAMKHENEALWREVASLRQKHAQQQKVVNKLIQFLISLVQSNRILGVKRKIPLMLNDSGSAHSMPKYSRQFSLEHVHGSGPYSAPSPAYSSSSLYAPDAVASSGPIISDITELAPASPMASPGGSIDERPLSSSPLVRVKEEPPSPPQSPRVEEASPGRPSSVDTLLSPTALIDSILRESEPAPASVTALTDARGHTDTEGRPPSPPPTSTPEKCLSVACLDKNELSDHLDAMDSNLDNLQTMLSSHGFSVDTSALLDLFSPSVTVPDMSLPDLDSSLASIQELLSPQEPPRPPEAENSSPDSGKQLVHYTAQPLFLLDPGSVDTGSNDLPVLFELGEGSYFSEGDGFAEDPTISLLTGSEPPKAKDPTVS
The target of the next experiment is T8, SPIC (Homo sapiens, UniProt Q8N5J4 1-248).
T8 sequence: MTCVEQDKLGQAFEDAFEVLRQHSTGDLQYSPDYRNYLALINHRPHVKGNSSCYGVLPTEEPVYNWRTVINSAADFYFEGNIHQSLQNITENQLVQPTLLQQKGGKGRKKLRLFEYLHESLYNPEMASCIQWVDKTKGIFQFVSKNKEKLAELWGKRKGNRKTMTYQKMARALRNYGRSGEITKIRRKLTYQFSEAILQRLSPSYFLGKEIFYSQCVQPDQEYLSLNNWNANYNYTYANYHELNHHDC
The settings on record: protein: recombinant; tags: N-terminal GST; dsDNA, one strand shown. The method, boiled down:
as §1

Another experiment deals with ELF4 (Homo sapiens, UniProt Q99607 1-663). The settings on record: protein: recombinant; tags: N-terminal GST; dsDNA, one strand shown. In short, it runs like this: as §1
Sequence of ELF4 (Q99607 whole entry): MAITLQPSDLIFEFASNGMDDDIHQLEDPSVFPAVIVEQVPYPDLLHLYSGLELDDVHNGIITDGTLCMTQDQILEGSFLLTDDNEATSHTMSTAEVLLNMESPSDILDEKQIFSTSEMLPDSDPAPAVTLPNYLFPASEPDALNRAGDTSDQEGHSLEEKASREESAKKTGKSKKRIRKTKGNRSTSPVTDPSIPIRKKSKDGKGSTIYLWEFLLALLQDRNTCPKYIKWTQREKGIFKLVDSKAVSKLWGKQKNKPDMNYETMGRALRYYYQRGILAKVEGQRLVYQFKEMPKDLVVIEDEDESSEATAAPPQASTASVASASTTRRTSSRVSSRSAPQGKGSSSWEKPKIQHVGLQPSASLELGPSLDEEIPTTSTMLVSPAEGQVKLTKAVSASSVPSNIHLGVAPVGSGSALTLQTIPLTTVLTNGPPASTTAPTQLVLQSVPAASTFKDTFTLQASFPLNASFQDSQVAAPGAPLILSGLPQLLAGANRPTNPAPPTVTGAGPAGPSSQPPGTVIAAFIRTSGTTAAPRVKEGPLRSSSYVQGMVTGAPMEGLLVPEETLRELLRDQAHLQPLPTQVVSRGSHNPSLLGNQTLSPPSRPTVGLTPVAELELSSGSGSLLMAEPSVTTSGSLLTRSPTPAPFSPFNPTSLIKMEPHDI
The next experiment addresses T9, ELK4 (Homo sapiens, UniProt P28324-2 1-405).
T9 sequence: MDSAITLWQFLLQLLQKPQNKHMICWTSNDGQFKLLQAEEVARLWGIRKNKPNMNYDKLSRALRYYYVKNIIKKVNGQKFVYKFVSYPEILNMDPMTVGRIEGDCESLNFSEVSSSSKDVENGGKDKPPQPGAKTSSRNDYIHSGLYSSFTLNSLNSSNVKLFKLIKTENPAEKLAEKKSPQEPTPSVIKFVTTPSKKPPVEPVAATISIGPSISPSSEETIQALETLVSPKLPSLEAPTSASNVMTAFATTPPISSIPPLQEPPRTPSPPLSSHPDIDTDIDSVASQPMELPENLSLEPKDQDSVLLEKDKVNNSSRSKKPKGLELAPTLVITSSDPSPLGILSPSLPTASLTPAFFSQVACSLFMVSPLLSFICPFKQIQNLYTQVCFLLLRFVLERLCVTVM
The settings on record: protein: recombinant; tags: N-terminal GST; dsDNA, one strand shown. In short, it runs like this: as §1

The target in a further experiment is T10, ETV2 (Homo sapiens, UniProt O00321 1-342).
T10 sequence: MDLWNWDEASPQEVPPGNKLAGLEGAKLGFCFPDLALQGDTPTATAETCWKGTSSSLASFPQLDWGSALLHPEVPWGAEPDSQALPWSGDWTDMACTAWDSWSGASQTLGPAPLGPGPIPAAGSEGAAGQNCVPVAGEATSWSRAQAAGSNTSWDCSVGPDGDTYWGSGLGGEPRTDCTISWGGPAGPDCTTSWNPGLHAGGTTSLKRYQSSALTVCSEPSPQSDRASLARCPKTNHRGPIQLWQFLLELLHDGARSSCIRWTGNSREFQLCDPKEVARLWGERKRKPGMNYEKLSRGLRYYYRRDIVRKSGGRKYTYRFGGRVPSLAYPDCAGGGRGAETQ
The settings on record: protein: recombinant; tags: N-terminal GST; dsDNA, one strand shown. In short, it runs like this:
as §1

Another experiment addresses T11, ELF3 (Homo sapiens, UniProt P78545 1-371).
T11 sequence: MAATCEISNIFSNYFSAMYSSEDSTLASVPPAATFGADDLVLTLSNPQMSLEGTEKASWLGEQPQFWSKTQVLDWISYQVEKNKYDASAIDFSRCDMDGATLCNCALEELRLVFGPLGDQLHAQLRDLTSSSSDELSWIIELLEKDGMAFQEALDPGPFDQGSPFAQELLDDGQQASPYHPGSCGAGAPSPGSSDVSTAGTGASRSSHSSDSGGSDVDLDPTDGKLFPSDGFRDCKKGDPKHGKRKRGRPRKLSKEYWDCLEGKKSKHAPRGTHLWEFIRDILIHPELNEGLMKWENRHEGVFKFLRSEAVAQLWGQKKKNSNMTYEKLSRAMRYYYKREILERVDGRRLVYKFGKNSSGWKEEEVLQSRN
To be noted: protein: recombinant; tags: N-terminal GST; dsDNA, one strand shown. In short, it runs like this: as §1

For a further experiment, the target named is CRX (Homo sapiens, UniProt O43186 1-299). The settings on record: protein: recombinant; tags: N-terminal GST; dsDNA, one strand shown. In short, it runs like this: as §1
Sequence of CRX (O43186 whole entry): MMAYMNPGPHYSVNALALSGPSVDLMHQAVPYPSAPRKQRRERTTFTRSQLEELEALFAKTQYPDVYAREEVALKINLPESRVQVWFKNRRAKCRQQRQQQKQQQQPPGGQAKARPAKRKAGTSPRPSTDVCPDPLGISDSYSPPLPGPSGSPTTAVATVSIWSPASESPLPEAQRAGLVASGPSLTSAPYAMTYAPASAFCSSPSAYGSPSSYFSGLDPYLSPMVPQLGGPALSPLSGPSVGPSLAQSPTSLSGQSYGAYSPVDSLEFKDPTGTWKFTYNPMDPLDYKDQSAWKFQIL
The target of another experiment is ETV1 (Homo sapiens, UniProt P50549 1-477). The settings on record: protein: recombinant; tags: N-terminal GST; dsDNA, one strand shown. The method, boiled down: as §1
Sequence of ETV1 (P50549 whole entry): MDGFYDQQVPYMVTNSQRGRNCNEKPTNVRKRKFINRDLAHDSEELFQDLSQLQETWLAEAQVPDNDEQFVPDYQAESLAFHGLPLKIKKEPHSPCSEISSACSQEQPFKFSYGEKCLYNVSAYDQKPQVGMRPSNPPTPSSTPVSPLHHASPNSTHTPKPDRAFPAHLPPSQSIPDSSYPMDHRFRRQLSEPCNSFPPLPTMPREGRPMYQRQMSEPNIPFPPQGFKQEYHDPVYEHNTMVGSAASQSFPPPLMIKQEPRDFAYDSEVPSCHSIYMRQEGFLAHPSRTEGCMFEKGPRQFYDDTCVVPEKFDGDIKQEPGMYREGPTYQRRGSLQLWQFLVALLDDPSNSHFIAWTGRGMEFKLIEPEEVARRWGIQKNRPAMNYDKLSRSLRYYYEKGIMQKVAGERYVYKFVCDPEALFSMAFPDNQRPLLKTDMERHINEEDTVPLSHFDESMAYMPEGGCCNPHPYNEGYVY

Sequence of SPIB (Q01892 whole entry): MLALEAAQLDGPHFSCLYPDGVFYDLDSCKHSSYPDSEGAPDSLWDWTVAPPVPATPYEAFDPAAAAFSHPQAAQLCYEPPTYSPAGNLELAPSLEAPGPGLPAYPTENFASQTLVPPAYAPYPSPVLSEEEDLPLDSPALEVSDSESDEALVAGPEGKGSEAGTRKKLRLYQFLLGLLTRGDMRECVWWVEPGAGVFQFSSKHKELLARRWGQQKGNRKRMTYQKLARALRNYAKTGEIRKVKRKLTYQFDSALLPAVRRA

TGTCCT: the binding signal with FLI1 was 1.37 fold enrichment (6-mer frequency, TF over GST control); in the experiment with ELK1 it was 1.38 fold enrichment (6-mer frequency, TF over GST control); with GABPA, 1.58 fold enrichment (6-mer frequency, TF over GST control); with ERG, 1.38 fold enrichment (6-mer frequency, TF over GST control); with ELF1 it was 1.5 fold enrichment (6-mer frequency, TF over GST control); with EHF, 1.52 fold enrichment (6-mer frequency, TF over GST control). For the same sequence, the binding signal in the experiment with SPI1 was 1.44 fold enrichment (6-mer frequency, TF over GST control); with SPIB it was 1.54 fold enrichment (6-mer frequency, TF over GST control); with ELK3 it was 1.41 fold enrichment (6-mer frequency, TF over GST control); in the experiment with FEV, 1.45 fold enrichment (6-mer frequency, TF over GST control); with ETV5, 1.56 fold enrichment (6-mer frequency, TF over GST control); with HSF1, 1.06 fold enrichment (6-mer frequency, TF over GST control). In addition, the binding signal was 1.53 fold enrichment (6-mer frequency, TF over GST control) with SPIC; 1.4 fold enrichment (6-mer frequency, TF over GST control) in the experiment with ELF4; 1.28 fold enrichment (6-mer frequency, TF over GST control) with ELK4; 1.67 fold enrichment (6-mer frequency, TF over GST control) with ETV2; 1.46 fold enrichment (6-mer frequency, TF over GST control) in the experiment with ELF3; 1.12 fold enrichment (6-mer frequency, TF over GST control) with CRX. For the same sequence, in the experiment with ETV1, the binding signal was 1.55 fold enrichment (6-mer frequency, TF over GST control).

Values taken from PMC7862700, “An all-to-all approach to the identification of sequence-specific readers for epigenetic DNA modifications on cytosine”.
